# In PubChem BioAssay (NCI):
# The panel holds about 79,000 compounds, 15% with a hit somewhere; the sample as a whole holds those more often. Unmarked numbers belong to inactive results. Active and inactive are the calls of the source. No stated cut-off is given here; in the data, active means growth inhibition above about 70%; inactive means the rest.
# What was measured:
# [1] = NCI Yeast Anticancer Drug Screen. Data for the rad50 strain (AID 155);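 further: 0% = growth of vehicle-only cultures of the same strain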; settings: S. cerevisiae rad50 strain growth inhibition, stronger effect = higher value
# Summary of the method: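 Genetically altered yeast (DNA repair pathway); compound treatment; growth inhibition vs vehicle ctrl.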
# [2] = NCI Yeast Anticancer Drug Screen. Data for the mec2-1 strain (AID 157); settings: S. cerevisiae mec2-1 strain, stronger effect = higher value
# Summary of the method: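 Using mec2-1 yeast: add compound, measure growth, express inhibition versus vehicle-treated cultures.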
# [3] = NCI Yeast Anticancer Drug Screen. Data for the sgs1 mgt1 strain (AID 161);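 further: 0% = growth of cultures given vehicle only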; settings: S. cerevisiae sgs1 mgt1 strain, stronger effect = higher value
# Summary of the method: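 Yeast cells carrying a defined DNA-repair defect were exposed to test compounds. Growth inhibition was measured relative to vehicle-treated controls.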
# [4] = NCI Yeast Anticancer Drug Screen. Data for the cln2 rad14 strain (AID 165);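 further: 0% = growth equal to vehicle treated cultures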; settings: S. cerevisiae cln2 rad14 strain, stronger effect = higher value
# Summary of the method: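 Yeast strain cln2 rad14, bearing defects in cell cycle control and DNA repair, serves as the test system; values reflect growth inhibition compared with vehicle.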
# [5] = NCI Yeast Anticancer Drug Screen. Data for the bub3 strain (AID 167); settings: S. cerevisiae bub3 mutant strain, stronger effect = higher value
# Summary of the method: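 Yeast carrying a defined mutation is treated with each compound, and growth is compared with that of vehicle-exposed cells to give inhibition.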
# [6] = NCI Yeast Anticancer Drug Screen. Data for the mlh1 rad18 strain (AID 175); settings: S. cerevisiae mlh1 rad18 strain growth inhibition, stronger effect = higher value
# Summary of the method: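 Steps: expose repair-defective yeast to compound; measure growth; express inhibition against vehicle-treated controls.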
# [7] = at 5.0 µM (retest, dose inferred, filed as 0.5)
# [8] = at 50.0 µM (retest, dose inferred, filed as 5.0)
SMILES,"growth inhibition [1, 7]","growth inhibition [1, 8]",growth inhibition ([1]; at 50.0 µM),"growth inhibition [2, 7]","growth inhibition [2, 8]",growth inhibition ([2]; at 50.0 µM),"growth inhibition [3, 7]","growth inhibition [3, 8]",growth inhibition ([3]; at 50.0 µM),"growth inhibition [4, 7]","growth inhibition [4, 8]",growth inhibition ([4]; at 50.0 µM),"growth inhibition [5, 7]","growth inhibition [5, 8]",growth inhibition ([5]; at 50.0 µM),"growth inhibition [6, 7]","growth inhibition [6, 8]",growth inhibition ([6]; at 50.0 µM)
CC[N+](C)(CC)CCCOC(=O)c1ccccc1Oc1ccc(C)cc1,1%,0%,75.5% (active),-17%,-8%,13.8%,-9%,-7%,21.9%,-4%,-6%,-0.85%,2%,42%,12.8%,15%,3%,14.9%
CCOC(=O)N(c1ccccc1)N(CC)C(=O)/C(C)=N/Nc1ccc([N+](=O)[O-])cc1,6%,93% (active),97.7% (active),5%,94% (active),95.8% (active),9%,94% (active),97.7% (active),10%,95% (active),92.2% (active),-10%,92% (active),95.8% (active),-1%,94% (active),97% (active)
O=C(O)C(SC1=NNC2(C(=O)N1)c1ccccc1-c1ccccc12)SC1=NNC2(C(=O)N1)c1ccccc1-c1ccccc12,4%,96% (active),97.5% (active),-19%,92% (active),96.3% (active),2%,96% (active),97.4% (active),4%,66%,95.8% (active),9%,93% (active),98% (active),-15%,95% (active),97.3% (active)
C/C(=N\O)c1ccc2c3c(ccc([N+](=O)[O-])c13)CC2,-2%,9%,13.2%,-9%,7%,29.2%,-9%,-2%,-6.4%,0%,-5%,34.9%,0%,7%,85.2% (active),8%,30%,88.5% (active)
c1nc(N2CCOCC2)c2[nH]cnc2n1,5%,-5%,22.1%,-1%,-7%,8.05%,0%,4%,12.2%,-1%,-13%,36.5%,-2%,8%,-5.75%,5%,5%,17.4%
CCN(CC)C(=S)N/N=C(/c1ccccc1)c1ccccn1,42%,96% (active),70.7% (active),92% (active),97% (active),76.9% (active),44%,97% (active),81.8% (active),80% (active),95% (active),81.8% (active),95% (active),96% (active),85.2% (active),96% (active),97% (active),83.1% (active)
COc1cccc2c1C(=O)c1c(O)c3c(c(O)c1C2=O)C[C@@](O)(C(C)=O)C[C@@H]3OC1CC(N(CCO)Cc2ccccc2)C(O)C(C)O1 (some centres not stated),97% (active),99% (active),91.2% (active),99% (active),100% (active),91.3% (active),95% (active),99% (active),91.5% (active),90% (active),97% (active),90.8% (active),98% (active),99% (active),89.4% (active),95% (active),99% (active),90.8% (active)
CN(C)c1ccc2c(c1)N(C)c1ccccc1C2(Cl)c1ccccc1 (configuration not stated),96% (active),99% (active),99.2% (active),99% (active),100% (active),99.5% (active),90% (active),99% (active),99.3% (active),70% (active),98% (active),99.2% (active),89% (active),99% (active),99.3% (active),95% (active),99% (active),99.4% (active)
CC([NH-])C(=O)O.[Cu+2].[NH-]C(Cc1cnc[nH]1)C(=O)O (configuration not stated),-8%,7%,98.9% (active),-4%,0%,99.3% (active),-3%,1%,98.7% (active),4%,12%,96% (active),-5%,-1%,99% (active),-7%,2%,98.7% (active)
